Only a selection was taken, and hits are over-represented in it overall.
CHX counter = affects cycloheximide protein synthesis inhibition readout, counter-screen; AID 2314; max response, %; cell reporter, cycloheximide protein synthesis inhibition counterscreen; hit rate 12% among 300,000; in the data active = max response mostly above about 13%, no sharp cut-off; inactive = mostly below about 14%; also: read at 38.3 µM for the half of the compounds with a filed dose; 0% is about no effect
LmPK inh = blocks Leishmania mexicana pyruvate kinase activity. Q27686. purified LmPK, Kinase-Glo ATP luminescence, 1 h. Potency, µM (titrated, usually from 57.5 µM), for inactives: at the highest dose activity change, negative = inhibition, most hits filed as inhibitors. hit rate 0.37% among 290,000. AID 1721; also: potency is read from the fitted curve at half-maximal effect; % is scaled to controls: 0 for no effect and ±100 for the full control effect
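In 50 mM imidazole pH 7.2 with 7 mM MgCl2, LmPK (0.1 nM) turned over PEP (0.5 mM) and ADP (0.1 mM) for 1 h at room temperature. Luciferase read-out of ATP.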
Shiga inhibitor = blocks Shiga toxin action in Vero cells | hit rate 9.2% among 290,000 | Vero cells, Shiga toxin protein synthesis inhibition reporter | inhibition, % at 38.7 µM; in the data active = inhibition mostly above about 28%, no sharp cut-off; inactive = mostly below about 43%; also: 0% is about no effect
Tb PYK inh = inhibitors of Trypanosoma brucei pyruvate kinase. Q57TT1. TbPYK enzyme, Kinase-Glo Plus ATP luminescence, 45 min. Potency, µM (doses to about 76.8 µM), for inactives: at the top dose activity, negative = inhibition, actives largely listed as inhibitors. hit rate 0.12% among 410,000. AID 624173; also: potency is read from the fitted curve at half-maximal effect; % is scaled to controls: 0 for no effect and ±100 for the full control effect; nearly all actives have a fitted effect of over 50% in size
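Luminescent Kinase-Glo Plus end-point after 45 min room-temperature reaction of T. brucei pyruvate kinase started with 130 uM ADP (final). Buffer TEA 50 mM pH 7.2 with KCl, MgCl2, BSA, Tween-20; titration-based qHTS with fitted concentration-effect curves.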
FBPA Giardia inh = blocks Giardia fructose-bisphosphate aldolase activity; A8B2U2; Potency, µM (titrated, usually from 59.6 µM), without a hit: top-dose activity, negative = inhibition, usual class: inhibitors; hit rate 0.71% among 290,000; purified Giardia FBPA; also: potency is read from the fitted curve at half-maximal effect; % is scaled to controls: 0 for no effect and ±100 for the full control effect; nearly all actives have a fitted effect of over 55% in size
Target sequence (A8B2U2 whole entry, looked up): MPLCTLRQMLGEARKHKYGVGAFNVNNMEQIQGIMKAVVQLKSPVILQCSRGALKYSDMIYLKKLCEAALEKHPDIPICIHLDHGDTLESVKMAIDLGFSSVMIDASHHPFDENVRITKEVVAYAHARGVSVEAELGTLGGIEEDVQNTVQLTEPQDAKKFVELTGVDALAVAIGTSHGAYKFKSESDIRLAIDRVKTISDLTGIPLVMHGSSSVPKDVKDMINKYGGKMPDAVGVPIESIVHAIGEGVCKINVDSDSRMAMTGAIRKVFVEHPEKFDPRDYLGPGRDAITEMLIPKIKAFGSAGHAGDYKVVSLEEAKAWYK
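Giardia FBPA (40 nM reagent) was preincubated 10 min at RT with compound (up to 57.5 uM final), then substrate plus GAPDH/TPI/NAD/arsenate coupling system with diaphorase/resazurin was added; resorufin fluorescence (525/598 nm) was read after 20 min.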
RE007 growth inh = less growth of the S. pombe RE007 Vpr strain; S. pombe RE007 Vpr strain, BacTiter-Glo ATP luminescence, 24 h; Potency, µM (series often up to 92.2 µM), inactives show at the top dose activity change, negative = less growth, hits mostly inhibitors; hit rate 0.21% among 360,000; active = well fitted falling curve with a large enough effect; inconclusive = small, poorly fitted or top-dose-only effect; inactive = no such curve, though single readings can be large or run the other way; also: potency is read from the fitted curve at half-maximal effect; % is scaled to controls: 0 for no effect and ±100 for the full control effect; nearly all actives have a fitted effect of over 50% in size
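Fission yeast RE007 carrying one integrated HIV-1 vpr copy, seeded at OD 0.01 in PMG+AL medium with 23 nL pinned compound. Grown 24 h at 30 degrees; viability read by BacTiter-Glo luminescence after 5 min.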
Numbers without * were called inactive; ? = inconclusive; . = not tested or not shown; + = active, no number; [ ] = another dose, or the depositor's remark. Unless noted, calls follow the shape of the dose curve; as a rule, active = well fitted curve in the direction sought with a large enough effect; inconclusive = small, poorly fitted or top-dose-only effect, or another doubt; inactive = no such curve, though single readings can be large; an effect the other way counts as inactive or inconclusive.

SMILES	CHX counter	LmPK inh	Shiga inhibitor	Tb PYK inh	FBPA Giardia inh	RE007 growth inh
Cc1nn(C)cc1/C=N/NC(=S)Nc1ccccc1	71*	-5%	175*	?	?	0%
Oc1c(C(c2ccccc2)N2CCN(Cc3ccccc3)CC2)sc2nc(-c3ccco3)nn12 (centres undefined)	.	.	.	1%	.	.
CC(C)CC1N=C2c3ccccc3N=C(SCC(=O)NCCc3ccc(Cl)cc3)N2C1=O (centres undefined)	.	.	.	2%	.	.
CC(=O)Nc1nc(-c2ccc(-c3ccccc3)cc2)cs1	.	.	.	-12%	.	-15%
CSCC[C@H](NC(=O)[C@@H]1Cc2ccccc2CN1)C(=O)Nc1cccc(C)c1	16	-3%	29	5%	.	3%
CC1=C(C(=O)NC2CCCc3c2cnn3-c2cc(F)cc(F)c2)OCCO1 (centres undefined)	-3	-11%	-20	-9%	.	-14%
COc1cc(C(=O)NCCc2sc(-c3ccc(C)cc3)nc2C)cc(OC)c1OC	.	.	.	0%	.	.
COc1cccc(NC(=O)Cn2c(=O)c3cccn3c3ccc(F)cc32)c1	.	.	.	-9%	.	.
CN(C)c1ccc(C(=O)OCC(=O)c2ccc[nH]2)cc1	.	.	.	1%	.	-3%
O=C(CCCc1ccccc1)NCCCc1ccccc1	-2	-8%	-3	-4%	6%	3%
Nc1ccccc1-c1nc2ccccc2c(=O)o1	18*	-8%	29*	0%	6%	?
COCCNC(=O)[C@@]1(Cc2ccccc2)C=C[C@@H](C)N1C(C)=O	38*	2%	45*	6%	3%	-13%
CC(=O)c1ccc(OCc2cc(C(=O)N(C)CCOc3ccc(C)cc3)no2)cc1	47*	-7%	81*	-3%	.	-5%
COc1ccc(/C=N/Nc2nc(Nc3ccccc3)nc(N3CCCC3)n2)cc1	17	-1%[11.5 µM]	69	5%	4%	0%
O=C(Nc1nc(-c2ccncc2)cs1)c1ccco1	12	-8%	53	-18%	-7%	?
O=C(NCc1ccco1)c1cc(-c2ccc3c(c2)OCO3)on1	42*	0%	109*	4%	6%	-7%
Cc1ccc(NC(=O)CSc2nc(N)c3cc4c(nc3n2)CCCC4)cc1	33*	0%	+	-10%	5%	-15%
O=C(O)c1ccccc1C(=O)NNc1ccc(Cl)cc1	11*	-1%	49*	2%	0%	48%
O=Cc1cccc(OCc2cccc3ccccc23)c1	34*	-6%	63*	-4%	-1%	0%
CCN1C(=O)[C@H]2[C@H]3[C@H](O)[C@H](O)C/C(=N/OC[C@@H]4O[C@H](c5ccccc5)C=C[C@@H]4Oc4ccc(OC)cc4)[C@@H]3CC[C@@H]2C1=O	.	.	.	.	-7%[12.9 µM]	.
CN(C)c1ccc(/C=N/NC(=O)C2COc3ccccc3O2)o1 (centres undefined)	0	7%	3	28µM*	-15%	2%
CNc1ccc(Br)cc(C(=O)/C=C/c2ccc(OC)cc2)c1=O	21*	1%	+	-15%	?	-7%
O=C(Cn1c(=O)n(Cc2ccccc2)c(=O)c2sc3ccccc3c21)Nc1ccc(F)cc1	.	.	.	-3%	.	.
O=C(Nc1ccc(Cl)c(Cl)c1)Nc1ccon1	18*	-8%	15	-11%	-1%	21%
Cc1cccc(N=Cc2[nH]c3ccc(Br)c(Cl)c3c2O)c1	15	-5%	63*	-10%	?	-19%
SMILES	CHX counter	LmPK inh	Shiga inhibitor	Tb PYK inh	FBPA Giardia inh	RE007 growth inh
COc1ccc(-c2cnn(-c3ccccc3)c2N)cc1OC	12	-1%	36	-4%	4%	6%
CN(CCc1ccccn1)C(=O)Nc1ccc(Cl)cc1	32*	-3%	97	-9%	0%	-11%
CC(=O)c1ccc(OCc2cc(C(=O)NC3CCCCC3)no2)cc1	31*	-4%	76*	-12%	.	-1%
O=c1c(Cl)c(N2CCOCC2)cnn1-c1nc2ccccc2[nH]1	24*	?	73*	-10%	1%	0%
OC1(CNCc2ccccc2)C2CC3CC(C2)CC1C3 (centres undefined)	6	3%	-4	3%	-1%	0%
C/C(CCC(=O)OC[C@@H]1O[C@H](C#Cc2ccccc2)C=C[C@@H]1Oc1ccc(C)cc1)=N/OC[C@@H](O)[C@H]1O[C@H]2OC(C)(C)O[C@H]2[C@@H]1O	.	.	.	.	-5%[12.9 µM]	.
N#CCNC1CC(=O)N(c2ccc(F)cc2)C1=O (centres undefined)	-4	0%	-1	-5%	2%	25µM*
O=C(Nc1ccc(-c2nc3ccccc3o2)cc1)c1ccc2c(c1)OCO2	20	-1%	46	-3%	1%	-16%
COc1cccc(Cn2c(=O)cnc3cnc(OC)nc32)c1	.	.	.	.	4%	.
O=C(CSc1nc2ccccc2c(=O)n1Cc1ccco1)Nc1cccc(O)c1	19*	6%	43	-12%	5%	-5%
N#Cc1ccc(NC(=O)c2cc(=O)c3ccccc3o2)cc1	1	0%	-8	3%	2%	21%
O=C(Nc1ccc(Nc2ccccc2)cc1)C(Cl)(Cl)Cl	27*	2%	49*	-11%	-11%	23%
O=C(c1ccncc1)N1CCC[C@@]2(CCN(c3cccc(-c4ccccc4)c3)C2)C1	.	.	.	-10%	-10%	.
COc1cccc(-c2nnc(-c3ccco3)o2)c1	60*	?	+	-26%	3%	-22%
COc1ccc(Cn2c(SCC#N)nc3ccc(N4CCOCC4)cc3c2=O)cc1	58*	12%	124*	-3%	?	9%
COc1cc2ncn(-c3cc(OCc4ccccc4C(F)(F)F)c(C(N)=O)s3)c2cc1OC	.	.	.	0%	.	.
Fc1ccc(Nc2ccnc(-c3ccc4c(c3)OCO4)n2)cc1	.	.	.	.	-7%	.
CC(C)c1cccc2nc3c(c(C(C)(C)C)c12)Cn1c-3cccc1=O	.	.	.	.	-12%	.
COc1ccc(N2CCN(C(=O)Cn3c(-c4cccs4)cc4ccccc43)CC2)cc1	.	.	.	1%	.	.
COc1ccc(OCC(=O)N/N=C/c2cccc3cccnc23)cc1	.	.	.	-12%	.	-20%
c1ccc(-c2csc(Nc3ccc4c(c3)OCCO4)n2)cc1	54*	-19%	97*	6%	-6%	-7%
CCn1nc(C)c(CCN(C)C(=O)Nc2ccc(C)c(Cl)c2)c1C	.	.	.	1%	.	.
O=C(Cc1ccccc1)Nc1nc(-c2ccc(F)c(F)c2)cs1	14	-8%	42	4%	.	-9%
Cc1ccc(NC(=O)O/N=C/c2ccc(N(C)C)cc2)cc1	21*	5%	22	-9%	-8%	-15%
